For 78 molecules, Tm shift relative to glycine control results are on record in PubChem BioAssay AID1259313 (Sanford-Burnham Center for Chemical Genomics, 2017).

The campaign covered roughly 340,000 compounds. About 8,500 (2.5%) were called active. Many of the other results were omitted from the sample, so actives are more common in it than they were. Unmarked numbers belong to inactive results.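 The calls were made as follows: active = melting temperature shift of at least 10% of the positive control shift, at one fixed dose; inactive = the rest.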

The test deals with Glutamate receptor ionotropic, NMDA 3A (GRIN3A) ligand-binding domain. Kind of test: binders of NR3A ligand-binding domain, primary screen, biophysical, differential scanning fluorimetry, uHTS (AID 1259313). The settings on record: NR3A LBD differential scanning fluorimetry, at 25 µM, active compounds read high, 0% = protein alone, 100% = glycine-bound protein. (Differential scanning fluorimetry follows unfolding on heating by fluorescence.)
`Cc1ccc(NC(=O)COc2ccc(-n3ccnc3)cc2)cc1Cl`: the Tm shift relative to glycine control was -10.8%.
The result for `CCOC(=O)c1ccc(NC(=O)CS(=O)(=O)c2cn(CC)c3ccccc23)cc1` reads -11.8%; that for `O=C1CC(c2c(F)cccc2Cl)C(n2cncn2)C(O)=C1C1NCCc2ccccc21` (stereo not drawn), -0.39%; that for `CCOC(=O)N1CCN(S(=O)(=O)c2ccc(Br)cc2)CC1`, -0.87%.
As to `COc1ccc(Nc2ncnc3sc(C)cc23)cc1`, the Tm shift relative to glycine control was -17.1%.
With `COc1ccc(OC)c(C2C3=C(N=c4s/c(=C\c5cccc(O)c5)c(=O)n42)c2ccccc2CC3)c1` (stereo not drawn), the Tm shift relative to glycine control was 17.9% (active).
In the case of `Cn1cccc1/C=C1\SC(=S)N(NC(=O)c2ccc(Cl)cc2)C1=O`, the Tm shift relative to glycine control is 8.58%.
On to `O=C(NCc1cccs1)c1cc(-c2ccccn2)nc2ccc(Br)cc12`, for which the Tm shift relative to glycine control was -0.39%.
Regarding `CCNc1nc(NC(C)C)nc(N2CC(=O)N(CC(=O)OCC)C2=N)n1`, the Tm shift relative to glycine control is -4.17%.
As to `CCCCNC(=O)CSc1nc2ccc(NC(=O)CSc3nnc(COc4ccccc4C)n3C)cc2s1`, the Tm shift relative to glycine control is -6%.
Regarding `COC(=O)[C@H](Cc1ccccc1)NC(=O)Nc1ccc(S(N)(=O)=O)cc1`, the Tm shift relative to glycine control was -3.46%.
As to `CC(=NNC(=O)c1ccc2nc[nH]c2c1)c1ccc(Br)cc1`, the Tm shift relative to glycine control was -13%.
The result for `COc1cccc(CNC(=O)c2nnn(CC(=O)Nc3cc(C)ccc3C)c2N)c1` reads 11.9% (active).
`Cc1ccc2oc(=O)c3cnn(CC(=O)N4CCN(c5ccccn5)CC4)c3c2c1`: the Tm shift relative to glycine control is 0.6%.
Take `O=C(COC(=O)c1cc(-c2cccs2)nn1-c1ccccc1)Nc1cc([N+](=O)[O-])ccc1Cl`: the Tm shift relative to glycine control was -1.02%.
On to `CCc1ccc(NC(=O)C(=O)NNC(=O)c2cccs2)cc1`, for which the Tm shift relative to glycine control was -14.4%.
With `CC(=O)Nc1ccc(NC(=O)COc2ccc(-c3ccccc3)cc2)cc1`, the Tm shift relative to glycine control is 12.4% (active).
Turning to `Cc1cc(C(=O)CC#N)c(C)n1CC(F)(F)F`, the Tm shift relative to glycine control was 0.49%.
On to `COc1cc(OC)cc(C(=O)Nc2ncc3c(n2)CC(C)(C)CC3=O)c1`, for which the Tm shift relative to glycine control was -0.38%.
With `Cc1cc(C)n(S(=O)(=O)c2cccc([N+](=O)[O-])c2)n1`, the Tm shift relative to glycine control is -0.54%.
As to `COc1ccc(CCN2CC(C(=O)OCC(=O)NCc3ccccc3Cl)CC2=O)cc1OC` (stereo not drawn), the Tm shift relative to glycine control is -0.25%.
`CCn1c(=S)sc2c(=O)n(CC(=O)Nc3ccc(OC)cc3)c(C)nc21`: the Tm shift relative to glycine control was -1.05%.
Turning to `Cc1ccoc1C(=O)Nc1cccc(Oc2ccccc2)c1`, the Tm shift relative to glycine control was -3.01%.
With `Cn1cccc1C1(C(F)(F)F)NCCNC1=O` (stereo not drawn), the Tm shift relative to glycine control is -0.65%.
Regarding `C[C@H](OC(=O)n1ccnc1)[C@@H]1O[C@@]2(C)CCC[C@@H]1O2`, the Tm shift relative to glycine control was -0.49%.
`Cc1cccn2cc(-c3cccc(S(=O)(=O)N4CCCCC4)c3)nc12`: the Tm shift relative to glycine control is 5.23%.
As to `Cc1ccc2cc(C#N)c(NCCNC(=S)NCCCN3CCOCC3)nc2c1`, the Tm shift relative to glycine control was 1.55%.
For the molecule `COC(C(=O)Nc1ccc(S(=O)(=O)Nc2ccc(C)c(C)c2)cc1)c1ccccc1` (stereo not drawn), the Tm shift relative to glycine control is 16.2% (active).
The result for `CC(C)Cn1cnc2c(SCc3ccc(Cl)cc3)nc(N)nc21` reads -6.54%; that for `COc1cc(NC(=O)CCNC(=O)Cn2ccc3ccccc3c2=O)cc(OC)c1OC`, 1.09%; that for `Cc1cc(C)c(NC(=O)CN2CCOCCOCCOCCOCC2)c(C)c1`, 0.86%.
As to `COC(=O)c1ccc(Nc2ncnc3sccc23)cc1`, the Tm shift relative to glycine control is 13% (active).
The result for `COc1ccc(Cl)cc1C=CC=Nc1ccc(S(N)(=O)=O)cc1` reads -9.77%; that for `Cc1c(-c2ccccc2)n[nH]c1C(=O)N=Nc1c(O)[nH]c2ccccc12`, 13.9% (active).
Turning to `Oc1cccc(C2c3[nH]c4ccccc4c3CCN2Cc2cnn(-c3ccccc3)c2)c1` (stereo not drawn), the Tm shift relative to glycine control was 9.57%.
With `CCOC(=O)c1c(Cc2ccc(Cl)cc2)c[nH]c1C`, the Tm shift relative to glycine control was -13.2%.
In the case of `COc1ccc(CNC(=O)COc2cccnc2[N+](=O)[O-])cc1`, the Tm shift relative to glycine control was 1.77%.
As to `COc1ccc(NC(=S)N2CCc3cc(OC)c(OC)cc3C2)cc1`, the Tm shift relative to glycine control is -0.36%.
Regarding `O=C(Cn1c(-c2cscn2)nc2ccccc21)Nc1ccc(Cl)cc1`, the Tm shift relative to glycine control was -2.29%.
For the molecule `Cc1cc(C)c(OCC(=O)N(Cc2cccs2)C2CCS(=O)(=O)C2)c(C)c1` (stereo not drawn), the Tm shift relative to glycine control was -2.05%.
Turning to `CC(c1ccccn1)N(CCN(C)C)C(=S)Nc1ccccc1F` (stereo not drawn), the Tm shift relative to glycine control was 0%.
As for `COC(=O)c1ccc(NC(=O)c2ccco2)cc1`, the Tm shift relative to glycine control is 21.7% (active).
As to `CCC(Oc1ccccc1C)C(=O)Nc1ccc(S(=O)(=O)Nc2cc(C)on2)cc1` (stereo not drawn), the Tm shift relative to glycine control is 3.83%.
As to `O=C(CC1(O)C(=O)N(CN2CCOCC2)c2ccccc21)c1ccccc1` (stereo not drawn), the Tm shift relative to glycine control was 27.8% (active).
On to `O=S(=O)(c1cccc(Cn2nnc(-c3ccc(F)cc3)n2)c1)N1CCOCC1`, for which the Tm shift relative to glycine control was 0.18%.
For `O=C(Nc1ccc(N2CCN(C(=O)C3CC3)CC2)cc1)c1cccs1`, the Tm shift relative to glycine control was 0.36%.
The value for `CCCc1c(C(=O)N/N=C(\C)CCc2ccc(OC)cc2)nnn1-c1nonc1N` was 0.47%; that for `CCOc1ccc2[nH]c3nc(SCC(=O)NC4CCCC4)nnc3c2c1` was -4.45%; that for `CC1CCCCN1S(=O)(=O)c1ccc(S(=O)(=O)N(CC(=O)Nc2ccccc2)Cc2cccs2)cc1` (stereo not drawn) was -4.57%.
The result for `Cc1oc(-c2ccccc2Cl)[n+]([O-])c1C` reads 0.65%; that for `O=C(O)C(c1ccccc1)N1C(=O)/C(=C\c2ccc(-c3cccc(Cl)c3)o2)SC1=S` (stereo not drawn), 27.7% (active); that for `Cc1cc(NC(=O)c2ccc(F)cc2)ccc1NC(=O)c1ccco1`, -2.39%.
With `COc1ccc(-c2nn(-c3ccccc3)cc2/C=C2/SC(=S)N(CCCC(=O)O)C2=O)c(C)c1`, the Tm shift relative to glycine control was 12.5% (active).
Consider `C#CCOCCOCCOCCNc1nc(N2CCN(C(=O)[C@H](CCCCN)n3cc(CCC(=O)O)nn3)CC2)nc(N2CCN(C(=O)[C@H](CCCCN)n3cc(CC(C)O)nn3)CC2)n1` (stereo partly drawn), for which the Tm shift relative to glycine control is 1.78%.
Take `COc1ccc(NC(=O)c2cn(-c3ccccc3)nc2SC)cc1`: the Tm shift relative to glycine control is 18.1% (active).
As to `COc1ccc(CN2CCNC(=O)C2CC(=O)N(C)Cc2ccccn2)cc1OC` (stereo not drawn), the Tm shift relative to glycine control is 2.19%.
For `CC(Sc1nc(-c2ccccc2)cc(C(F)(F)F)n1)C(=O)Nc1ccc2c(c1)OCO2` (stereo not drawn), the Tm shift relative to glycine control was -3.7%.
As to `O=C1C2N=NN(CC(=O)N3N=C(c4cccc5ccccc45)CC3c3ccccc3)C2C(=O)N1c1ccccc1` (stereo not drawn), the Tm shift relative to glycine control was -0.6%.
Turning to `C=CCN(c1ccc(Cl)cc1)S(=O)(=O)c1cccc(C(=O)OCC(=O)N(C)C)c1`, the Tm shift relative to glycine control is -2.3%.
For `CCN1C(=O)C(C(=O)NC(C)c2ccccc2)C2CC1(C)Oc1ccccc12` (stereo not drawn), the Tm shift relative to glycine control is -1.26%.
Take `S=C1NC(c2ccccc2)=NCN1c1ccc(Br)cc1`: the Tm shift relative to glycine control was -1.51%.
For `O=C(COC(=O)c1ccc(O)cc1O)NC(=O)c1ccccc1`, the Tm shift relative to glycine control is -11.9%.
For `COc1cccc(CNC(=O)CCC2CCCN(Cc3ccc(OC(F)F)cc3)C2)c1` (stereo not drawn), the Tm shift relative to glycine control is 1.06%.
For `O=C(c1cccc(S(=O)(=O)N2CCCCCC2)c1)N1CCN(Cc2ccccc2)CC1`, the Tm shift relative to glycine control was 0.36%.
Regarding `COC(=O)N/N=C/c1cn(CCCOc2ccc(C)cc2)c2ccccc12`, the Tm shift relative to glycine control was 12.8% (active).
For `O=S(=O)(Nc1ncnc2sccc12)c1cccc(F)c1`, the Tm shift relative to glycine control is -0.96%.
Regarding `CN(CC(=O)Nc1ccccc1[N+](=O)[O-])Cc1ccc(Br)cc1`, the Tm shift relative to glycine control is -2.8%.
In the case of `CCOC(=O)c1cc(=O)c2ccc(OCc3ccccc3)cc2o1`, the Tm shift relative to glycine control is 2.08%.
On to `CCC(C)(C)n1nnnc1CN1CCN(c2nc3ccc(C)cc3cc2C#N)CC1`, for which the Tm shift relative to glycine control was 0.62%.
As for `Cc1c(C=O)c2ccccc2n1CCOc1ccccc1`, the Tm shift relative to glycine control is -1.12%.
The result for `COc1ccc(CCNC(=O)COC(=O)Cc2cccc(F)c2)cc1` reads 15.5% (active).
As to `O=C(Cn1c2[n+](c3ccc(C(F)(F)F)cc31)CCCCC2)Nc1c(F)cccc1F`, the Tm shift relative to glycine control was -0.45%.
In the case of `Cc1ccc(S(=O)(=O)NCC(=O)N(CC(=O)NCC2CCCO2)c2cccc(F)c2)cc1` (stereo not drawn), the Tm shift relative to glycine control was -1.71%.
For `Cn1c(=O)c2ccccc2n(CC(=O)Nc2ccc3c(c2)OCCO3)c1=O`, the Tm shift relative to glycine control was -1.03%.
With `COC(=O)c1ccc(NC(=O)C(C)N2C(=O)c3ccccc3C2=O)cc1` (stereo not drawn), the Tm shift relative to glycine control was -0.85%.
Turning to `Nc1nonc1-n1nnc(C(=O)N/N=C/c2c[nH]c3ccccc23)c1-c1ccccc1`, the Tm shift relative to glycine control was 31.6% (active).
For the molecule `CSC(=S)N/N=C/c1c[nH]c2ccccc12`, the Tm shift relative to glycine control is 30.1% (active).
For `CC1Cc2ccccc2N1CC(=O)Nc1ccc2c(c1)OC(F)(F)O2` (stereo not drawn), the Tm shift relative to glycine control was -9.28%.
